# Inconclusive results are not listed. Unmarked numbers belong to inactive results. The source made the active and inactive calls. Calls follow the shape of the dose curve; as a rule, active = well fitted cell-killing curve with a large enough effect in the repeat runs; inconclusive = weak or mixed curves, or effect the other way; inactive = flat fitted curve, though single readings scatter.
# Test: qHTS assay to identify small molecule antagonists of the constitutive androstane receptor (CAR) signaling pathway - cell viability counter screen (AID 1224837); also: nearly all actives have a fitted effect of over 45% in size
# Settings: HepG2-CYP2B6-hCAR viability, CellTiter-Fluor, 23 h, co-treated with 50 nM CITCO; series mostly up to 92.4 µM; activity change, negative = cytotoxicity: at the top concentration
# From the text: National Center for Advancing Translational Sciences [NCATS]
# NIH Chemical Genomics Center [NCGC]
# U.S. Environmental Protection Agency [EPA]
# National Institutes of Environmental Health Sciences [NIEHS]
# National Toxicology Program [NTP]
# U.S. Food and Drug Administration [FDA]
# The constitutive androstane receptor (CAR) is a nuclear receptor which regulates multiple drug metabolizing enzymes (DMEs) and transporters. Activating CAR will generally increase the transcription and subsequent translation of CYP2B6 and CYP3A4. These two DMEs represent about 50% of the drug metabolizing potential in the body. When CAR is deactivated, the metabolizing potential in the body will decrease, subsequently increasing the toxicity in the body or lowering the therapeutic potential of a pro-drug. Recently, there have also been studies performed indicating CARs role in energy metabolism and cancer therapy. Therefore, inhibiting CARs activity could have a potential effect on diabetes and cancer. Identifying environmental toxins and compounds which modulate CAR, through the use of the Tox21 10K compound collection, will be an important step in determining the toxicity and potential therapeutic effects these factors will have on the human body. To differentiate true CAR antagonists from cytotoxic substances, the assay is multiplexed with a cell viability assay.
# Tox21 Assay Protocol Summary:
# A double-stable (hCAR and CYP2B6-2.2kb) transfected cell line, derived from human hepatoma (HepG2) cells, was utilized for the duration of the quantitative high-throughput screens. The HepG2-CYP2B6-hCAR cells were dispensed at 2500 cells/4 uL/well in 1536-well white solid bottom plates using a Multidrop Combi. After the assay plates were incubated at 37 C/5% CO2 for 4 hrs, 23 nL of compounds at 15 concentrations (from 5-48 columns) or positive control (from 1 to 4 columns) were transferred to the assay plates using a Pintool station. One uL of CITCO (final concentration = 50 nM) was added, using a Flying Reagent Dispenser, inside each well. After a 23 hr incubation period at 37 C/5% CO2, 1 uL of CellTiter-Fluor reagent was added into each well of the assay plates using a Flying Reagent Dispenser. The fluorescence intensity in the plates was then measured using a ViewLux plate reader.
# % is scaled to controls: 0 for no effect and ±100 for the full control effect; potency is read from the fitted curve at half-maximal effect.
Compound,"activity change, negative = cytotoxicity",Potency
CC(C)(O)c1ccccc1CC[C@@H](SCC1(CC(=O)O)CC1)c1cccc(/C=C/c2ccc3ccc(Cl)cc3n2)c1,1.58% [at 42.5 µM],–
CN(C(=O)C(Cl)Cl)c1ccc(OC(=O)c2ccco2)cc1,0.835% [at 42.5 µM],–
CC(C)(C)C(=O)C(Oc1ccc(Cl)cc1)n1ccnc1 (stereo not given),-8.97% [at 42.5 µM],–
CC(=O)Nc1ccccc1C,-2.5%,–
CO[C@H]1C=CO[C@@]2(C)Oc3c(C)c(O)c4c(O)c(c5c(c4c3C2=O)=NC2(CCN(CC(C)C)CC2)N=5)NC(=O)/C(C)=C\C=C/[C@H](C)[C@H](O)[C@@H](C)[C@@H](O)[C@@H](C)[C@H](OC(C)=O)[C@@H]1C,–,47.5 µM (active)
CC(=O)[C@H]1CC[C@H]2[C@@H]3C=CC4=CC(=O)CC[C@@]4(C)[C@@H]3CC[C@]12C,-7.75% [at 42.5 µM],–
CCc1nn(CCCN2CCN(c3cccc(Cl)c3)CC2)c(=O)n1CCOc1ccccc1,-27.6% [at 42.5 µM],–
O=C(CCC1CCN(Cc2ccccc2)CC1)c1ccc2c(c1)NCCCC2,-23.3% [at 42.5 µM],–
NCC1CCCC(CN)C1 (stereo not given),0.681%,–
O=C(O)c1ccc(CO)o1,4.42%,–
CCC(=O)Oc1ccc(/C(CC)=C(\CC)c2ccc(OC(=O)CC)cc2)cc1,-6.91%,–
CC(C)=CC=O,0.657%,–
CCc1c2c(nc3ccc(OC(=O)N4CCC(N5CCCCC5)CC4)cc13)-c1cc3c(c(=O)n1C2)COC(=O)[C@]3(O)CC,-8.42% [at 42.5 µM],–
CCCCCCCC/C=C\CCCCCCCC(=O)OC,1.61%,–
OC/C(Br)=C(\Br)CO,-0.725%,–
O=Cc1c(Cl)cccc1Cl,-0.961%,–
CC(=O)Oc1ccc(C(=C2CCCCC2)c2ccc(OC(C)=O)cc2)cc1,-4.3% [at 42.5 µM],–
O=S1OCCO1,-1.49%,–
Nc1nc(Cl)nc2c1ncn2[C@@H]1O[C@H](CO)[C@@H](O)[C@@H]1F,-14.6% [at 42.5 µM],–
CC1=CC(=O)CC(C)(C)C1(O)/C=C/C(C)=C\C(=O)O (stereo not given),2.65%,–

Compound,"activity change, negative = cytotoxicity",Potency
C[N+]1(C)CCC(=C(c2ccccc2)c2ccccc2)CC1,-0.0209% [at 42.5 µM],–
COCC(O)CO (stereo not given),-8.46%,–
CCCCC(CC)C(=O)OCCOCCOCCOCCOC(=O)C(CC)CCCC (stereo not given),-0.0122%,–
C[C@@H]1C[C@H]2[C@@H]3CCC4=CC(=O)C=C[C@]4(C)[C@@]3(F)[C@@H](O)C[C@]2(C)[C@@]1(O)C(=O)CO,3.23%,–
Cc1ccc(Nc2nccc(N(C)c3ccc4c(C)n(C)nc4c3)n2)cc1S(N)(=O)=O,-23% [at 42.5 µM],–
Oc1ccc(Nc2ccccc2)cc1,0.19%,–
Cc1cc(OI)c(C(C)C)cc1-c1cc(C(C)C)c(OI)cc1C,9.8% [at 42.5 µM],–
COc1ccccc1N=Nc1c(S(=O)(=O)O)cc2cc(S(=O)(=O)O)cc(NC(C)=O)c2c1O,–,25.7 µM (active)
N#C/C(=C1\SCC(c2ccccc2Cl)S1)n1ccnc1 (stereo not given),2.86% [at 42.5 µM],–
c1ccc(COCc2ccccc2)cc1,3.84%,–
Nc1c(I)cc(I)c(C(=O)N(CCC(=O)O)c2ccccc2)c1I,0.516% [at 42.5 µM],–
CCOC(=O)N1CCC(n2c(=O)[nH]c3cc(Cl)ccc32)CC1,-22.9% [at 42.5 µM],–
CCCCCCCCCCCCCCC[C@H](O)[C@@H](N)CO,-2.31% [at 42.5 µM],–
CCCCC(=O)O[C@]1(C(=O)CO)CC[C@H]2[C@@H]3CCC4=CC(=O)CC[C@]4(C)[C@H]3[C@@H](O)C[C@@]21C,6.78% [at 42.5 µM],–
C=CC(=O)NCOCC(C)C,-3.96%,–
CC(CCO)CCc1ccccc1 (stereo not given),0.416%,–
CCCCCCCCCCCC(=O)[O][Sn]([CH2]CCC)([CH2]CCC)[O]C(=O)CCCCCCCCCCC,0.348% [at 42.5 µM],–
CN(C)C(=O)Nc1ccc(Oc2ccc(Cl)cc2)cc1,-9.12%,–
CC(=O)[C@H]1CC[C@H]2[C@@H]3C[C@H](C)C4=CC(=O)CC[C@]4(C)[C@H]3[C@@H](O)C[C@]12C,0.418% [at 42.5 µM],–
OCC1CC=CCC1 (stereo not given),-0.776%,–

# Source: PubChem BioAssay (Tox21)
